Data published in PubChem BioAssay (Tox21).
Inconclusive results are not listed. Values without a mark were called inactive. The source made the active and inactive calls. Calls follow the shape of the dose curve; as a rule, active = well fitted cell-killing curve with a large enough effect in the repeat runs; inconclusive = weak or mixed curves, or effect the other way; inactive = flat fitted curve, though single readings scatter.

assay: qHTS RealTime-Glo MT Cell Viability Assay in HEK293 cells - 24 hour (AID 1224886); details: RealTime-Glo luminescence; series mostly up to 76.8 µM; activity change, negative = cytotoxicity: at the top concentration; also: nearly all actives have a fitted effect of over 50% in size; as to activity change, negative = cytotoxicity: top concentration of the series differs between compounds
Procedure, shortened: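 Reads taken at 0, 8, 16, 24, 32 and 40 h from the same wells. HEK293 cells (600/well) carried RealTime-Glo reagents from seeding, with compound added after a 5 h settle at 37 C.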
% is scaled to controls: 0 for no effect and ±100 for the full control effect; potency is read from the fitted curve at half-maximal effect.

Row | Structure (SMILES) | activity change, negative = cytotoxicity | Potency
1 | Cc1ccc(Cl)c(Nc2ccccc2C(=O)O)c1Cl | 0.01% [at 35.3 µM] | 
2 | NC1[C@H]2CN(c3nc4c(cc3F)c(=O)c(C(=O)O)cn4-c3ccc(F)cc3F)C[C@@H]12 (stereo partly drawn) | -11.6% [at 35.3 µM] | 
3 | CCOC(=O)c1ccc(O)c(O)c1 | -20.8% [at 35.3 µM] | 
4 | CCCCCCCCOc1ccc(C(=O)O)cc1 | -2.26% | 
5 | CC1CC(OC(=O)C(O)c2ccccc2)CC(C)(C)N1C (stereo not drawn) | 2.95% [at 35.3 µM] | 
6 | CC(C)(C)C(=O)C(=O)O | -3.06% | 
7 | CCC1(CO)COCOC1 | -13.5% | 
8 | OC(CCN1CCCC1)(c1ccccc1)C1CCCCC1 (stereo not drawn) | -8.19% [at 35.3 µM] | 
9 | O=C1c2ccccc2C(=O)C1(O)O | -1.55% | 
10 | Nc1nnc(-c2ccc([N+](=O)[O-])o2)o1 | -8.95% | 
11 | Oc1ccc(Cl)c2cccnc12 | -22.1% [at 35.3 µM] | 
12 | CCCCCCCC/C=C\CCCCCCCCO | -0.324% | 
13 | O=C(OCC(O)CO)c1ccccc1Nc1ccnc2cc(Cl)ccc12 (stereo not drawn) |  | 7.56 µM (active)
14 | CC(CC1c2ccccc2CCc2ccccc21)CN(C)C (stereo not drawn) | -19.5% [at 35.3 µM] | 
15 | C[C@H]1C[C@H](O)c2ccsc2S1(=O)=O | 3.7% [at 35.3 µM] | 
16 | CO/N=C(/C(=O)N[C@@H]1C(=O)N2C(C(=O)O)=C(COC(N)=O)CS[C@H]12)c1ccco1 | -0.361% | 
17 | COc1ccc(OC(=O)N(CC(=O)O)Cc2ccc(OCCc3nc(-c4ccccc4)oc3C)cc2)cc1 | -9.25% [at 35.3 µM] | 
18 | CC(CN(C)C)C(C)(O)Cc1ccc(Cl)cc1 (stereo not drawn) | -1.88% [at 35.3 µM] | 
19 | COC(=O)c1nc(Cl)c(Cl)nc1N |  | 9.52 µM (active)
20 | O=C(O)CCc1nc(-c2ccccc2)c(-c2ccccc2)o1 | 8.4% [at 35.3 µM] | 
21 | CCC(OCCCOC)OC(C)=O (stereo not drawn) | 1.09% | 
22 | CC1=C(Br)C(=O)C(Br)=C/C1=C(/c1ccccc1S(=O)(=O)O)c1cc(Br)c(O)c(Br)c1C | 2.05% [at 35.3 µM] | 
23 | CN1C(=O)N(c2ccccc2Br)Cc2cnc(Nc3ccc4c(c3)OCC(CO)O4)nc21 (stereo not drawn) |  | 6.92 µM (active)
24 | CC(CCC(=O)O)C(=O)O (stereo not drawn) | -0.052% | 
25 | CCOc1ccccc1O[C@H](c1ccccc1)[C@H]1CNCCO1 | -0.0872% [at 35.3 µM] | 
26 | NCCNCCO | 16.5% | 
27 | COC(=O)C1=C(C)NC(C)=C(C(=O)O[C@@H]2CCCN(Cc3ccccc3)C2)[C@@H]1c1cccc([N+](=O)[O-])c1 | -24.5% [at 35.3 µM] | 
28 | COc1cc(N)c(Cl)cc1C(=O)NC1CCN(CCCOc2ccc(F)cc2)CC1OC (stereo not drawn) |  | 3.01 µM (active)
